# Pf growth 48h: inhibits P. falciparum growth in the first generation, 48 h | P. falciparum luciferase growth in erythrocytes, 48 h | AID 504832 | Potency, µM (doses to about 28.7 µM), for the others: at the highest dose activity change, negative = inhibition, actives largely listed as inhibitors | 310,000 tested, 5.9% active; also: potency is read from the fitted curve at half-maximal effect; % is scaled to controls: 0 for no effect and ±100 for the full control effect
#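 Luciferase-expressing parasites in RBCs, 2% Hct / 0.1% parasitemia final; RPMI 1640 + 0.5% Albumax; 37 C, 5% CO2, one generation; luminescence read-out, lower signal = inhibition.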
# AMA1-RON2 inh: disrupts binding of P. falciparum AMA1 to RON2; AlphaScreen AMA1-biotinylated RON2 peptide binding; 360,000 tested, 0.2% active; Potency, µM (highest dose often 58.2 µM), for inactives: top-dose activity change, negative = inhibition, hits mostly inhibitors; AID 720542;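 also: potency is read from the fitted curve at half-maximal effect; 0% = vehicle wells and -100% = peptide control; nearly all actives have a fitted effect of over 45% in size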
#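 AMA1 (3D7) with his tag at 25 nM final met compounds first, then biotinylated RON2 peptide at 25 nM; detection used donor plus acceptor beads, 10 µg/mL apiece, read by AlphaScreen after 30 min at room temperature.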
# Cycloheximide cs: counter-screen hit for Shiga toxin inhibitors, cycloheximide. cell reporter, cycloheximide protein synthesis inhibition counterscreen. max response, %. 300,000 tested, 12% active; in the data active = max response mostly above about 13%, no sharp cut-off; inactive = mostly below about 14%; also: read at 38.3 µM for the half of the compounds with a filed dose; 0% is about no effect
# Pf growth 96h: P. falciparum growth inhibition at 96 hour, primary screen for plastid delayed-death inhibitors; 320,000 tested, 6.9% active; P. falciparum luciferase reporter growth, 96 h; Potency, µM (doses to about 28.7 µM), for the others: top-dose activity change, negative = inhibition, usual class: inhibitors; also: potency is read from the fitted curve at half-maximal effect; % is scaled to controls: 0 for no effect and ±100 for the full control effect
#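 Cell-based qHTS: luciferase-tagged P. falciparum in erythrocytes (2% hematocrit, 0.05% parasitemia final) incubated with compounds for 96 hours, 37 C, 5% CO2; luciferase detection reagent then added and luminescence measured.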
# Shiga inhibitor: blocks Shiga toxin action in Vero cells. 290,000 tested, 9.2% active. AID 2315. Vero cells, Shiga toxin protein synthesis inhibition reporter. inhibition, % at 38.7 µM; in the data active = inhibition mostly above about 28%, no sharp cut-off; inactive = mostly below about 43%; also: 0% is about no effect
# SARS PLP yeast: SARS-CoV PLP inhibition in yeast. 330,000 tested, 0.19% active. AID 485353. Potency, µM (top dose mostly 32.9 µM), for the others: at the highest dose activity, positive = growth rescue, most hits filed as activators. S. cerevisiae expressing SARS-CoV PLpro, growth rescue; calls by dose curve; also: potency is read from the fitted curve at half-maximal effect; 0% is about no effect; nearly all actives have a fitted effect of over 55% in size
# Numbers without * were called inactive; i = inactive; ? = inconclusive; nt = no result shown; + = active, no number; [ ] = another dose, or the depositor's remark. Rows were chosen to be rich in hits. Some 19% of all compounds tested hit in one or more screens of this group. Unless noted, calls follow the shape of the dose curve; as a rule, active = well fitted curve in the direction sought with a large enough effect; inconclusive = small, poorly fitted or top-dose-only effect, or another doubt; inactive = no such curve, though single readings can be large; an effect the other way counts as inactive or inconclusive.
SMILES,Pf growth 48h,AMA1-RON2 inh,Cycloheximide cs,Pf growth 96h,Shiga inhibitor,SARS PLP yeast
CCCC(C(=O)Nc1ccc(S(=O)(=O)Nc2nccs2)cc1)c1ccccc1 (stereo not given),0%,-20%,nt,0%,nt,-3%
Brc1ccc2nc(-c3cccs3)c(NCC3CCCO3)n2c1 (stereo not given),-9%,-11%,32*,42%,56*,-4%
COc1cccc(/C=C/C(=O)c2ccc[nH]2)c1,nt,-5%,55*,49%,91*,-23%
O=c1c2c([nH]c3ccccc13)CCCC2,1.9µM*,6%,14,1.9µM*,-3,-36%
CC(=O)c1ccc(OCc2cc(C(=O)N(C)Cc3cc(C)no3)no2)cc1,13%,-13%,33*,16%,39*,?
COc1ccc(-n2c(N)cc(=O)nc2SCC(=O)NC2CCCCC2)cc1,nt,-5%,nt,nt,nt,nt
CC(=O)NCc1ccc(S(=O)(=O)NC(C(=O)O)C(C)C)cc1 (stereo not given),-14%,-14%,2,17%,-10,0%
O=C(Cn1nc(C(F)(F)F)c2c1CCC2)Nc1ccccc1C(F)(F)F,-24%,-13%,2,i,-2,3%
C=CCN1CC[C@]23c4c5ccc(O)c4OC2C(O)CC[C@@]3(O)[C@H]1C5 (stereo not given in full),nt,9%,nt,nt,nt,1%
Nc1nc2cc(Cl)ccc2cc1C(=O)NCCCc1ccccc1,nt,2%,nt,nt,nt,nt
CCOC(=O)CN1C(=O)N[C@@H](c2cccc(C(F)(F)F)c2)[C@H](C(C)=O)[C@H]1C,nt,-7%,nt,nt,nt,nt
Cc1ccc(C2CC2C(=O)NNC(=S)Nc2cccc(Cl)c2)cc1 (stereo not given),7%,10%,1,?,3,14µM*
Cc1cc2sc3nc(=O)n(-c4ccccc4)c(=O)n3c2cc1C,146%,17%,25*,244%,32*,-3%
Cc1cc(C)nc(SCc2nnc(SCC(=O)Nc3ccccc3C)n2Cc2ccco2)n1,?,-1%,-3,4%,-1,1%
OCCC1CN(Cc2cccc3c2OCO3)CCN1C1CCCC1 (stereo not given),32%,14%,0,?,-15,0%
Cn1c2ccccc2c2cc(/C=N/NC(=O)c3cc(O)cc(O)c3)ccc21,?,-14%,-3,?,-7,?
COc1ccc(Cc2nc(-c3ccc(NC(=O)c4cccnc4)cc3)no2)cc1,5.2µM*,-1%,0,44%,-13,0%
O=C(Nc1cccc(Cl)c1)c1ccccc1NC(=O)C1CCCCC1C(=O)O (stereo not given),37%,14%,21*,9%,27,2%
Cc1cc(N(C)Cc2ccccc2)nc2cc(O)ccc12,1.7µM*,8%,20*,3%,44*,1%
CCCC(=O)Nc1nnc(-c2ccc3c(c2)OCCO3)o1,118%,68%,31*,234%,58*,-5%
Cc1cc(C(=O)NC2CCCc3c2cnn3-c2ccc(C)c(C)c2)n(C)n1 (stereo not given),?,0%,-1,?,-2,-5%
CC(/C=C/c1ccco1)=N/NC(=O)OC(C)(C)C,36%,28%,23*,2%,52,-12%
COc1ccc(CN2C(=O)NC3(CCCCCC3)C2=O)cc1F,46%,0%,-2,50%,11,-17%
CCCC(=O)N1CCN(c2ccc(C(=O)c3ccc(OC)c(Br)c3)cc2F)CC1,-3%,nt,-5,-16%,-23,-4%
FC(F)(F)COc1nc(N/N=C/c2cccnc2)nc(N2CCCCC2c2ccccn2)n1 (stereo not given),12µM*,11%,-5,9.3µM*,-7,-1%
SMILES,Pf growth 48h,AMA1-RON2 inh,Cycloheximide cs,Pf growth 96h,Shiga inhibitor,SARS PLP yeast
COc1ccc(C2=NS(=O)(=O)N(C)C(C(=O)Nc3ccc(C(C)=O)cc3)=C2)cc1OC,-11%,-4%,-4,32%,-5,0%
Cc1ccc(-c2nnn(CC(=O)N(Cc3ccccc3)C(C(=O)NC3CCCC3)c3ccncc3)n2)o1 (stereo not given),?,-2%,1,nt,-12,-5%
COc1ccc2[nH]c(=O)c(CN(Cc3ccccc3)C(=S)NCC3CCCO3)cc2c1 (stereo not given),9%,-7%,1,169%,-5,-1%
O=C(O)c1cccc(-n2cccc2C=C2C(=O)c3ccccc3C2=O)c1,-4%,-19%,8,?,-1,1%
COc1ccc(C)cc1NC(=O)NC(C)c1ccc2c(c1)OCO2 (stereo not given),?,12%,10,37%,-10,-1%
OC(COc1ccc(Cl)cc1)CSc1ccccn1 (stereo not given),28%,3%,27*,?,21,-5%
CC(C)C(NC(=O)C1CCCCC1)C(=O)Nc1ccncc1 (stereo not given),?,-1%,-5,95%,-15,4%
O=C(CSc1nc2cc(S(=O)(=O)N3CCOCC3)ccc2o1)NC1CCCc2ccccc21 (stereo not given),9.3µM*,20%,0,?,18,-2%
COc1cccc(-c2nn3c(-c4ccco4)nnc3s2)c1,10%,-11%,4,8.3µM*,36,0%
c1ccc(SCCN2CCc3ccccc3C2)cc1,45%,0%,27*,?,16,-33%
COc1ccc(-c2csc(COC(=O)C(C)(C)C)n2)cc1,104%,17%,30*,112%,75*,-2%
c1ccc(C(=C2CCCO2)c2ccccc2)cc1,nt,4%,nt,nt,nt,nt
C=CCn1c(C)cc(C2=NNC(=NCc3ccccc3)SC2)c1C,-20%,46%,62*,10µM*,111*,4%
CC(C)C[C@H](NC(=O)c1nc[nH]c1C(=O)N[C@@H](CC(C)C)C(=O)OCc1ccccc1)C(=O)OCc1ccccc1,?,155%,1,12µM*,-1,-4%
CCOc1ncccc1C(=O)OCC(=O)N(CC(C)C)C1CCS(=O)(=O)C1 (stereo not given),8%,1%,-5,35%,-8,-2%
CN(C)CCN(C(=O)c1ccc(N2C(=O)CCC2=O)cc1)c1nc2cc3c(cc2s1)OCCO3,100%,nt,38*,0%,60*,-1%
N#Cc1cc([N+](=O)[O-])cnc1N(CCO)CCO,10%,19%,-3,51%,-12,24%
O=C(Nc1nc(-c2ccc3c(c2)OCO3)cs1)C1CC1,65%,-4%,44*,94%,66*,-13%
CCN(CC)C(=O)c1ccc(C(=O)c2ccccc2)cc1,nt,-5%,32*,94%,37,0%
COc1ccc2sc(NC(C)=O)nc2c1,170%,-2%,34*,?,64*,2%
CCCCC(=O)OCC(=O)N1N=C(c2c[nH]c3ccccc23)C(O)C1c1ccc(OC)cc1 (stereo not given),nt,3%,3,-6%,8,1%
CC(=O)n1c(C=Nc2ccc(Cl)cc2)c(O)c2ccccc21,1.5µM*,11%,12,?,6,-1%
